“And” between values parts separate entries of the source, which are not always exact repeats. Equal entries are not always repeated. The source made the active and inactive calls.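 The calls were made as follows, unless noted: active = inhibition at or above 50% relative to wild type and mutant plate controls; inactive = inhibition below 50%.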
Tests used:
[1] = inhibitors of TNFa-induced NFkB p65 translocation, primary screen, imaging, HUVEC, MLSMR starter and 10KST1 sets (AID 438;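 active = inhibition above 20% together with a positive visual image hit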;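 also: compound added about 3h40 before a 20 min TNFalpha stimulation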;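 as to inhibition: signal is the nuclear over cytoplasmic p65 intensity ratio per well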); conditions: HUVEC TNFa-induced p65 nuclear translocation; cell count: measured here: nuclei count (cytotoxicity indicator), at 2.08 µM; inhibition: at 2 µM, stronger effect = higher value, 0% TNFa-plus-vehicle, 100% no-TNFa wells
[2] = reduction of polyQ htt aggregates in cells – imaging, exon1htt(103Q)mCFP cells, high-content imaging, primary screen (AID 483;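 active = visual image review flags a hit and inhibition of aggregation exceeds 20%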;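 also: compound exposure lasted 3 days before fixation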;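 as to nuclei count: percent of the per-plate median nuclei count of sample wells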); conditions: exon1htt(103Q)mCFP cell line, aggregate imaging, at 2 µM; inhibition of aggregation: stronger effect = higher value; nuclei count: measured here: cell count, toxicity
[3] = endothelial E-selectin expression blockers – imaging, HUVEC, immunofluorescence, MLSMR starter and 10KST1 sets, primary screen (AID 487;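 active = visually confirmed hit in the image check and inhibition above 20%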;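 as to inhibition: signal is fraction of cell area covered by stained E-selectin grains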;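 as to nuclei count: 100% = median nuclei count of all wells on the same plate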); conditions: HUVEC TNFalpha-induced E-selectin immunofluorescence imaging, at 2 µM; inhibition: stronger effect = higher value; nuclei count: measured here: cell number, toxicity
[4] = Primary imaging screen for DUSP6 inhibitors that restore phospho-Erk in transfected HeLa cells, chemical complementation (AID 609;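 active = compounds giving at least 50% inhibition in the cell-based MKP-3 phosphatase rescue imaging test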;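 as to inhibition: phospho-Erk level distribution per well compared with pooled transfected vehicle control wells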); conditions: HeLa MKP-3 transfected, phospho-Erk imaging KS statistic, at 10 µM, cells stimulated with TPA for 15 min
[5] = target: Dual specificity protein phosphatase 6 (Homo sapiens) (UniProt Q16828); assay: as above; conditions: HeLa MKP-3 transfected, phospho-Erk imaging KS statistic; at 10 µM; stronger effect = higher value; cells stimulated with TPA for 15 min
Dual specificity protein phosphatase 6 (Homo sapiens), sequence (Q16828 whole entry, looked up): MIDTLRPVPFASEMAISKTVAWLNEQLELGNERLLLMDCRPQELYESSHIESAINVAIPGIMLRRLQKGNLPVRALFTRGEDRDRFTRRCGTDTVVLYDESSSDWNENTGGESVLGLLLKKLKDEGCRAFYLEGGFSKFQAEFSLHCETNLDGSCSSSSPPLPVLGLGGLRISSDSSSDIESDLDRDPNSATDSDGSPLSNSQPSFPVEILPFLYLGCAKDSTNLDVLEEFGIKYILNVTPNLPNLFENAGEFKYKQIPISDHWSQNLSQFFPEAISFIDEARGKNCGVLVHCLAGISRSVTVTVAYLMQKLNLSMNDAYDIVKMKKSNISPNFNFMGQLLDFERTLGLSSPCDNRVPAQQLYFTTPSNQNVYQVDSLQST

[6] = target: Voltage-gated potassium channel subunit beta-2 (Rattus norvegicus) (UniProt P62483); assay: inhibitors of rat Kvbeta2 reductase activity – biochemical, NADPH fluorescence, primary screen (AID 622;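 active = fluorescence slope higher than the sample average by over 3 SD, cut at about -0.22 in these data, passing the limit was not always enough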;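 also: slope of raw intensity against log time taken from 70 to 1610 s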); conditions: recombinant KvBeta, 4-cyanobenzaldehyde reduction, at 10 µM, stronger effect = higher value
Voltage-gated potassium channel subunit beta-2 (Rattus norvegicus), sequence (P62483 whole entry, looked up): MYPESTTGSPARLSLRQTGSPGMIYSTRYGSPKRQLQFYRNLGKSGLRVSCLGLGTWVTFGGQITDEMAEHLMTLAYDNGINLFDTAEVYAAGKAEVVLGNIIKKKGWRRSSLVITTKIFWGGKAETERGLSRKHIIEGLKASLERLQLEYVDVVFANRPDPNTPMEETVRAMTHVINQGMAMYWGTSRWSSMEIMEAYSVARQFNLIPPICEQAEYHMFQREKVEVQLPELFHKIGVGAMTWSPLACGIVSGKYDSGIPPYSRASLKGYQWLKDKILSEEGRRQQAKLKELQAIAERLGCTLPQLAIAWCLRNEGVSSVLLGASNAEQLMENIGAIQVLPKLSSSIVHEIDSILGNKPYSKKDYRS

[7] = target: Voltage-gated potassium channel subunit beta-2 (Rattus norvegicus) (UniProt P62483); assay: enhancers of rat Kvbeta2 NADPH turnover – biochemical, NADPH fluorescence, primary screen (AID 623;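 active = NADPH fluorescence slope more negative than the mean of all samples by about 3 SD, 99.7% confidence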;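 also: fluorescence intensity change per second fitted from 20 to 320 s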); conditions: Recombinant KvBeta, NADPH fluorescence decrease slope, 10 min; at 10 µM; stronger effect = lower value
[8] = target: Alpha-2C adrenergic receptor (Homo sapiens) (UniProt P18825); assay: compounds altering alpha2C-coupled GIRK flux – cell-based, HEK293 alpha2C/GIRK1/2, thallium flux, primary screen (AID 624;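 active = fluorescence slope after compound addition differing from the mean of all screened samples at 99.7% confidence, in either direction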;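 also: slope of fluorescence ratio to pre-addition baseline per second over 15 to 24 s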); conditions: thallium flux BTC fluorescence, at 10 µM, actives lie on both sides
Alpha-2C adrenergic receptor (Homo sapiens), sequence (P18825 whole entry, looked up): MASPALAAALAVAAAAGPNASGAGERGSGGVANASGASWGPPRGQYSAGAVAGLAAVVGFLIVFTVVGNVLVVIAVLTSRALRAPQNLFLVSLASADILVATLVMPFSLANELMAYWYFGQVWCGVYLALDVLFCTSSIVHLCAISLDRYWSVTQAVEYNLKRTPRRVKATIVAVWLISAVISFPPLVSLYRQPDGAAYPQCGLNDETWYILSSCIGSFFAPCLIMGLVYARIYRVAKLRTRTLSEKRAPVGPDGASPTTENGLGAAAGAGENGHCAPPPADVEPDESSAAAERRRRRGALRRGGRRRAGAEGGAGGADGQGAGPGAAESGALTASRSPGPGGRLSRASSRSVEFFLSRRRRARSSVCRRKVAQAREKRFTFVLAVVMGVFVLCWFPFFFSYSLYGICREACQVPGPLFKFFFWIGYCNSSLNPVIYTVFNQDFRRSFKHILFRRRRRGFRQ

[9] = inhibitors of larval lipid processing in zebrafish, primary screen, whole organism, PED6 fluorescence, gall bladder and intestine (AID 686;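 active = a full or partial loss of lipid-probe fluorescence in the fish gall bladder, intestine or both, judged by eye; inactive = no fluorescence loss, or compound toxic to the fish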;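 also: larvae 5 to 7 days old with five fish per well; signal comes from phospholipase A2 cleavage of quenched PED6 carried via bile; overnight exposure to compound and PED6 before scoring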); conditions: Zebrafish larvae PED6 lipid processing, fluorescence scoring; screened at 20 µM (by protocol)
[10] = loss of swimming-algae plug formation – whole organism, Chlamydomonas reinhardtii, WT vs cilia-less mutant, absorbance, 96-well, primary screen (AID 463189); conditions: Chlamydomonas reinhardtii gravitaxis, OD600 absorbance, 2 days; at 10 µM; stronger effect = higher value;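 also: 0% = wild type cc124 cells in DMSO and 100% = ciliumless bld1 mutant cells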
[11] = blockers of RIG-like receptor reporter activation – cell-based, Sendai virus stimulus, luciferase, 10K MLSCN set, TLR/RLR signaling modifier project, primary screen (AID 602276;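 active = inhibition at or above 50% at 10 µM; inactive = inhibition below 50%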;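 also: firefly luciferase from ISG56 promoter only with Renilla not read in this screen; 0% = Sendai virus plus DMSO and 100% = medium plus DMSO without virus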); conditions: HEK293 RL24 IRF3 luciferase reporter, at 10 µM, stronger effect = higher value
[12] = TLR3 IRF3 reporter activation blockers – cell-based, poly I:C stimulus, luciferase, 10K MLSCN set, primary screen (AID 602277;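 active = inhibition of the reporter signal at or above 50%; inactive = inhibition below 50%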); conditions: HEK293-TLR3 RL24 IRF3 luciferase reporter, at 10 µM, stronger effect = higher value
[13] = measured here: cell density z-score
[14] = measured here: nuclear c-Myc green intensity z-score
[15] = measured here: nuclear pErk red intensity z-score, stronger effect = higher value

Row | Structure (SMILES) | cell count [1] | inhibition [1] | inhibition of aggregation [2] | nuclei count [2] | inhibition [3] | nuclei count [3] | z-score [4, 13] | z-score [4, 14] | z-score [4, 15] | inhibition [5] | fluorescence slope [6] | NADPH fluorescence slope [7] | slope [8] | outcome [9] | inhibition [10] | inhibition [11] | inhibition [12]
1 | Cc1ccc(N(CC(O)CN2CCCC2)S(=O)(=O)c2ccc(C)cc2)cc1 (stereo not given) | 415 | -5.4% (inactive) | 8.3% (inactive) | 97.4% | -210% (inactive) | 148% | 1.32 | -1.19 | -0.796 | 13.2% (inactive) | -0.388 (inactive) | -5e-05 (inactive) | 0.00478 (inactive) | inactive | 7.07% (inactive) | -14.3% (inactive) | -1.97% (inactive)
2 | CC(C[N+](C)(C)C)OC(N)=O (stereo not given) | 492 | 17.2% (inactive) | -16.6% (inactive) | 106% | -25.7% (inactive) | 125% | -0.295 | 0.566 | -0.0176 | 5.42% (inactive) | -0.491 (inactive) | -6.6e-05 (inactive) | 0.00575 (inactive) | inactive | 4.16% (inactive) and 23.3% (inactive) | 14.7% (inactive) | 38.3% (inactive)
3 | C=CCn1c(SCC(=O)NC23CC4CC(CC(C4)C2)C3)nc(O)cc1=O | 629 | -3.7% (inactive) | -0.4% (inactive) | 103% | -39.7% (inactive) | 129% | -0.394 | -0.06 | 0.754 | 7.83% (inactive) | -0.532 (inactive) | -4.2e-05 (inactive) | 0.00471 (inactive) | inactive | 12.5% (inactive) | 17.8% (inactive) | 24.6% (inactive)
4 | O=C(O)c1cc(O)c2c(c1)C(=O)c1cccc(O)c1C2=O | 610 | -3% (inactive) | 26.7% (inactive) | 100% | -98.1% (inactive) | 128% | 0.571 | -1.15 | 1.27 | 3.45% (inactive) | -0.417 (inactive) | -1.3e-05 (inactive) | -0.00744 (active) | inactive | 2.72% (inactive) | 18% (inactive) | 42.8% (inactive)
5 | CN1CC=C2C(C#N)=C(N)C(C#N)(C#N)[C@H](c3cccc(Cl)c3)C2C1 (stereo not given in full) | 642 | -6% (inactive) | -38.1% (inactive) | 98.3% | -18.6% (inactive) | 125% | 0.015 | 5.62 | 0.205 | 71% (inactive) | -0.368 (inactive) | -4.7e-05 (inactive) | 0.00551 (inactive) | inactive | 5.27% (inactive) | 13.6% (inactive) | 24.1% (inactive)
6 | CCOC(=O)[C@H](CCc1ccccc1)N[C@@H](C)C(=O)N1CCC[C@H]1C(=O)O | 512 | -1.7% (inactive) | -27.5% (inactive) | 76.9% | -7.9% (inactive) | 112% | 1.2 | 0.592 | -0.0475 | 11.3% (inactive) | -0.554 (inactive) | -1.6e-05 (inactive) | 0.00627 (inactive) | inactive | 34.1% (inactive) | 9.18% (inactive) | 28.5% (inactive)
7 | CC(=O)[C@@]1(O)CC[C@H]2[C@@H]3CCC4=CC(=O)CC[C@]4(C)[C@H]3[C@@H](O)C[C@@]21C | 623 | 0.5% (inactive) | 16.3% (inactive) | 83% | -142% (inactive) | 140% | -0.503 | -0.682 | 0.228 | -4.44% (inactive) | -0.495 (inactive) | -5.2e-05 (inactive) | 0.00465 (inactive) | inactive | -7.94% (inactive) | 8.03% (inactive) | 38.5% (inactive)
8 | CCCCCC#CCC#CCC#CCC#CCCCC(=O)O | 542 | -10.5% (inactive) | -23.3% (inactive) | 92.5% | -39.3% (inactive) | 127% | -0.772 | 0.757 | 0.0999 | -0.493% (inactive) | -0.461 (inactive) | -0.000212 (active) | 0.00468 (inactive) | inactive | 2.88% (inactive) | 11% (inactive) | 33.2% (inactive)
9 | COC(=O)c1ccc(C2NC(C(=O)O)CS2)cc1 (stereo not given) | 652 | -14.6% (inactive) | 3.9% (inactive) | 107% | -8.7% (inactive) | 139% | -0.228 | -1.99 | -1.57 | -9.66% (inactive) | -0.4 (inactive) | -2.2e-05 (inactive) | 0.00581 (inactive) | inactive | 5.15% (inactive) | 14.2% (inactive) | 18.9% (inactive)
10 | OC[C@H]1O[C@@H](n2cnc3c(Nc4ccccc4)ncnc32)[C@H](O)[C@@H]1O | 606 | -3.3% (inactive) | 17.1% (inactive) | 104% | -19.9% (inactive) | 107% | 1.07 | -1.93 | -0.432 | -0.828% (inactive) | -0.459 (inactive) | -4.6e-05 (inactive) | 0.00784 (inactive) | inactive | -14.4% (inactive) | -32.6% (inactive) | -55.1% (inactive)
11 | Cc1nc(SC2C=CS(=O)(=O)C2)n[nH]1 (stereo not given) | 427 | -0.8% (inactive) | 10.8% (inactive) | 98.1% | -43.2% (inactive) | 139% | -0.37 | 0.156 | 1.24 | -6.86% (inactive) | -0.482 (inactive) | -0.000222 (inactive) | 0.00468 (inactive) | inactive | -12% (inactive) | 14.6% (inactive) | 18.4% (inactive)
12 | COc1ccc2c(c1OC)C(=O)OC2C1c2c(cc3c(c2OC)OCO3)CCN1C (stereo not given) | 463 and 544 | -10.9% (inactive) and 0.8% (inactive) | -1% (inactive) and -12.6% (inactive) | 101% and 94.4% | -43.9% (inactive) and -115% (inactive) | 132% and 119% | 1.55 | -0.813 | -0.77 | 5.42% (inactive) | -0.541 (inactive) and -0.459 (inactive) | 7.5e-05 (inactive) and -6e-05 (inactive) | 0.0053 (inactive) and 0.00526 (inactive) | inactive | 19.2% (inactive) | 23.1% (inactive) and 13.1% (inactive) | 29.1% (inactive) and 24% (inactive)
13 | O=C(Nc1ccc2c(c1)OCO2)c1cncc(Br)c1 | 613 | -11% (inactive) | -11.9% (inactive) | 87.1% | -29.9% (inactive) | 149% | 1.08 | -0.36 | -1.03 | 19.1% (inactive) | -0.419 (inactive) | -3.7e-05 (inactive) | 0.00513 (inactive) | inactive | -3.07% (inactive) | -15.3% (inactive) | -51.1% (inactive)
14 | CCN(CC)CCNC(=O)c1cc(S(C)(=O)=O)ccc1OC | 676 | -4.3% (inactive) | 0.8% (inactive) | 118% | -40% (inactive) | 137% | -1.16 | -0.48 | 0.595 | 1.48% (inactive) | -0.508 (inactive) | -3.1e-05 (inactive) | 0.00485 (inactive) | inactive | 3.78% (inactive) and -4.27% (inactive) | 21.3% (inactive) | 35.4% (inactive)
15 | Fc1ccc(C2C3=C(Nc4ncnn42)c2ccccc2OC3c2ccncc2)cc1 (stereo not given) | 363 | 1.7% (inactive) | 2.1% (inactive) | 113% | -83.1% (inactive) | 136% | 0.971 | -0.105 | 1.45 | 21.4% (inactive) | -0.41 (inactive) | -0.000137 (inactive) | 0.00729 (inactive) | inactive | -7.08% (inactive) | 17.4% (inactive) | 19.3% (inactive)
16 | Cc1c(OCC(F)(F)F)ccnc1CS(=O)c1nc2ccccc2[nH]1 (stereo not given) | 654 | 0.3% (inactive) | 8.2% (inactive) | 77.3% | -74.2% (inactive) | 98.2% | 1.3 | -0.826 | -0.353 | 14.6% (inactive) | -0.466 (inactive) | -3.7e-05 (inactive) | 0.00411 (inactive) | inactive | -14.9% (inactive) and -4.97% (inactive) | -45.4% (inactive) | -64.9% (inactive)
17 | c1ccc(SCc2nc3ccccc3[nH]2)nc1 | 407 | -12.9% (inactive) | -9.8% (inactive) | 107% | -65.1% (inactive) | 119% | 0.727 | 0.54 | -0.488 | 9.39% (inactive) | -0.624 (inactive) | -2.9e-05 (inactive) | 0.00427 (inactive) | inactive; toxic | 13.1% (inactive) | -49.8% (inactive) | -119% (inactive)
18 | CCCN(CCC)C(=O)C(CCC(=O)O)NC(=O)c1ccccc1 (stereo not given) | 589 | -1.1% (inactive) | 11.8% (inactive) | 92.5% | -37.3% (inactive) | 118% | -1.75 | 0.853 | -0.876 | 5.79% (inactive) | -0.461 (inactive) | -3.2e-05 (inactive) | 0.00459 (inactive) | inactive | 5.36% (inactive) and -10.6% (inactive) | 11.3% (inactive) | 28% (inactive)
19 | CCN(CC)c1ccc(-c2nn3c(-c4cccnc4)nnc3s2)cc1 | 508 | -7.3% (inactive) | -31.1% (inactive) | 10% | -247% (inactive) | 120% | 0.463 | -0.276 | 0.497 | -6.06% (inactive) | -0.39 (inactive) | -8.4e-05 (inactive) | 0.00633 (inactive) | inactive | 128% (active) | 49.1% (inactive) | 7.63% (inactive)
20 | CCc1ccccc1NC(=O)CSC1=C(C#N)C(c2ccc(O)c(OC)c2)C2=C(CCCC2=O)N1 (stereo not given) | 554 | -8.4% (inactive) | -29.5% (inactive) | 109% | -146% (inactive) | 137% | -0.0849 | -0.0258 | 0.52 | 13.2% (inactive) | -0.422 (inactive) | -3.5e-05 (inactive) | 0.00571 (inactive) | inactive | 22.1% (inactive) | 18.6% (inactive) | 20% (inactive)

— PubChem BioAssay
